Assay outcomes from PubChem.
Compounds with a hit are over-represented: about 1.6% of the library has one in this group of screens.
KCNQ2 block – inhibitors of rat KCNQ2 potassium channel; B-score at 10 µM; 1.1% of 310,000 active; AID 2156; CHO-K1 KCNQ2, FluxOR thallium flux, 20 min; hits give low values;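 active = fluorescence ratio B-score at most minus 3 library SDs, with starting brightness B-score within 2 library SDs, cut at about -5.5 in these data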
KCNQ2 pot – enhances the rat KCNQ2 potassium channel. B-score at 10 µM. CHO-K1 KCNQ2, FluxOR thallium flux fluorescence; hits give high values. 0.54% of 310,000 active. O88943;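 active = fluorescence ratio B-score at least 3 SD of library B-scores, with initial fluorescence B-score within 3 of them, cut at about 5.3 in these data; same plate scores as AID 2156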;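 note: B-score of peak minus minimum over baseline fluorescence ratio after K+ and Tl+ stimulus; positive B-score means potentiation of KCNQ2 with more thallium influx and brighter signal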
KCNQ2 inh conf – confirmation of rat KCNQ2 potassium channel inhibitors. KCNQ2-expressing cells, thallium flux, inhibition; hits give low values. 57% of 1,000 active. shares compounds with KCNQ2 block. AID 493025. activity change, negative = inhibition, % at 10 µM;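 note: 0% = vehicle wells and values are ratio percent relative to vehicle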
KCNQ1 spec – human KCNQ1 activity in KCNQ2 inhibitor specificity screen; shares compounds with KCNQ2 block; KCNQ1-expressing cells, FluxOR thallium flux fluorescence; hits give low values; activity change, negative = inhibition, % at 10 µM; 15% of 1,000 active;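 active = activity change at least 3 SD of negative controls below their mean in both duplicate wells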;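 note: CHO cells stably transfected with KCNQ1 and depolarized by potassium stimulus; peak minus minimum fluorescence over baseline after thallium addition; 0% = vehicle negative control and -100% = blank without thallium stimulus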
CHO parental ctr – KCNQ2 inhibitor counter-screen hit in parental CHO cells. shares compounds with KCNQ2 block. thallium flux counter-screen; hits give low values. activity change, % at 10 µM. 14% of 1,000 active. AID 493029;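 note: 0% = vehicle negative controls with stimulus buffer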
KCNQ2 inh confirm – blocks rat KCNQ2 current in automated patch clamp; shares compounds with KCNQ2 block; KCNQ2-expressing cells; calls only at 10 µM; 49% of 550 active
* marks the source's active call; other numbers are inactive results; i = inactive; . = no result given; + = active, no number. Unless noted, the rule behind the calls is not given here.

SMILES	KCNQ2 block	KCNQ2 pot	KCNQ2 inh conf	KCNQ1 spec	CHO parental ctr	others
CC(C)(C)NC(=O)CSc1nnc(-c2ccncc2)n1Cc1ccccc1	i	1.8	.	.	.
CCn1ccnc1CN(C)Cc1cn(-c2ccc(C)cc2)nc1-c1ccc(F)cc1	i	.	.	.	.
CCOc1ccc(N(CC(=O)NC2CCCC2)C(=O)CCC(=O)Nc2nccs2)cc1	i	0.98	.	.	.
Cc1ccc(CNS(=O)(=O)c2ccc(C(C)(C)C)cc2)n1C	-7.1*	-7.1	.	i	i	KCNQ2 inh confirm=+
Cc1ccc(NC(=O)c2nc(S(=O)(=O)Cc3ccccc3)ncc2Cl)cc1	i	0.15	.	.	.
CC(C)C[C@H](NC(=O)[C@@H]1Cc2ccccc2CN1)C(=O)Nc1ccc(C(C)C)cc1	i	.	.	.	.
O=C(Nc1ccccc1Oc1cccnc1)C1CCCN(C/C=C/c2ccccc2)C1 (stereo not drawn)	i	.	.	.	.
CCc1ccc(NS(=O)(=O)c2ccc3c(c2)CCN3C(=O)CCC(=O)O)cc1	i	.	.	.	.
COCCn1ccc2c(OCC(=O)Nc3ccccc3OC)cccc2c1=O	i	2.5	.	.	.
COc1ccc2[nH]c3c(N4CC(C)OC(C)C4)ncnc3c2c1 (stereo not drawn)	i	0.36	.	.	.
Cc1sc2nc(SCc3ccccc3)n(Cc3ccco3)c(=O)c2c1C	i	.	.	.	.
COc1cccc(-c2nc(-c3ccc4c(c3)-c3ccccc3S4(=O)=O)c(-c3ccccc3)[nH]2)c1OC	-8.9*	-8.9	-26%*	i	i	KCNQ2 inh confirm=i
Cc1ccc(SC[C@H](C)CN2CC[C@H](NC(=O)OCc3ccccc3)CCC2=O)cc1	i	.	.	.	.
CCN(CC)CC(=O)Nc1sc(C)cc1C(=O)c1ccc(C)cc1	-6.7*	-6.7	-23%*	i	i	KCNQ2 inh confirm=i
N#Cc1nc(COc2ccc(Cl)cc2)oc1N1CCN(Cc2ccccc2)CC1	-6.9*	-6.9	-24%*	i	i	KCNQ2 inh confirm=i
CCc1ccc(-c2csc(NC(=O)C3CCCO3)c2C(=O)OC(C)C)cc1 (stereo not drawn)	-8.3*	-8.3	-29%*	i	i
